Results published in the supplement of paper PMC9023506.
Structures can show the parent of a compound that is named as a salt.

tested on: Danio rerio larvae (5 dpf); assay: activity during period 15 (no stimuli), difference vs DMSO (percentage points (treated minus DMSO)); higher = more of the behaviour than the DMSO vehicle control; settings: 10 µM; exposure time: 3 h pre-incubation + 3 h imaging
Description: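 5-dpf wild-type zebrafish larvae were imaged in 96-well plates. They were treated with 190 Tocris FDA-approved drugs at 10 µM (1 µl/ml DMSO) for 3 h before and 3 h during imaging at 28.5 °C, 48 larvae per drug. Automated image analysis gave % time moving and optomotor responses. Values are drug group mean minus DMSO vehicle mean (n=844), in percentage points, for 10 behaviours.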

Structure (SMILES)	activity during period 15
CC(=O)Nc1ccc(O)cc1 [Acetaminophen]	8.08
CC[C@H](C)C(=O)O[C@H]1C[C@@H](C)C=C2C=C[C@H](C)[C@H](CC[C@@H]3C[C@@H](O)CC(=O)O3)[C@H]21 [Lovastatin]	-4.33
OC(CNCC(O)C1CCc2cc(F)ccc2O1)C1CCc2cc(F)ccc2O1 (stereo not given) [Nebivolol hydrochloride]	14
C#CCN[C@@H]1CCc2ccccc21 [Rasagiline mesylate]	-1.03
Nc1ccn([C@@H]2O[C@H](CO)[C@@H](O)C2(F)F)c(=O)n1 [Gemcitabine hydrochloride]	-1.53
COCCCOc1cc(C[C@@H](C[C@H](N)[C@@H](O)C[C@H](C(=O)NCC(C)(C)C(N)=O)C(C)C)C(C)C)ccc1OC [Aliskiren hemifumarate]	-3.61
Nc1nc(F)nc2c1ncn2[C@@H]1O[C@H](CO)[C@@H](O)[C@@H]1O [Fludarabine]	-6.57
NS(=O)(=O)Cc1noc2ccccc12 [Zonisamide]	-7.11
Cc1ccccc1C(=O)Nc1ccc(C(=O)N2CCCC(O)c3cc(Cl)ccc32)c(C)c1 (stereo not given) [Tolvaptan]	-8.09
O=C(O)C[C@H](O)C[C@H](O)/C=C/c1c(C2CC2)nc2ccccc2c1-c1ccc(F)cc1 [Pitavastatin calcium]	-4.44
CCCCC(=O)N(Cc1ccc(-c2ccccc2-c2nnn[nH]2)cc1)[C@H](C(=O)O)C(C)C [Valsartan]	9.35
Nc1nc(Cl)nc2c1ncn2[C@@H]1O[C@H](CO)[C@@H](O)[C@@H]1F [Clofarabine]	-4.3
C=CC(=O)N1CCC[C@@H](n2nc(-c3ccc(Oc4ccccc4)cc3)c3c(N)ncnc32)C1 [Ibrutinib]	-4.55
CCCCCCCCc1ccc(CCC(N)(CO)CO)cc1	-23.3
O=c1[nH]c(=O)n([C@H]2C[C@H](O)[C@@H](CO)O2)cc1C(F)(F)F [Trifluorothymidine]	-1.33
COc1cc2nccc(Oc3ccc(NC(=O)C4(C(=O)Nc5ccc(F)cc5)CC4)cc3)c2cc1OC	16.2
CN1CC[C@@H](NC(=O)Nc2ccc(C#N)cc2)C[C@@H]1c1nc2ccccc2[nH]1	-0.815
CN/C(=N\CCSCc1nc[nH]c1C)NC#N [Cimetidine]	-5.2
CCCc1nc(C(C)(C)O)c(C(=O)O)n1Cc1ccc(-c2ccccc2-c2nnn[nH]2)cc1 [Olmesartan]	4.45
Cc1ccc(-c2cc(C(F)(F)F)nn2-c2ccc(S(N)(=O)=O)cc2)cc1 [Celecoxib]	3.28

Structure (SMILES)	activity during period 15
CC1CNc2c(cccc2S(=O)(=O)N[C@@H](CCCNC(=N)N)C(=O)N2CC[C@@H](C)C[C@@H]2C(=O)O)C1 (stereo not given in full) [Argatroban]	-2.33
CN1CC2c3ccccc3Oc3ccc(Cl)cc3C2C1 (stereo not given) [Asenapine maleate]	40.8
Cc1ccc(O)c([C@H](CCN(C(C)C)C(C)C)c2ccccc2)c1 [Tolterodine L-tartrate]	13.9
COC(c1ccccc1)(c1ccccc1)[C@H](Oc1nc(C)cc(C)n1)C(=O)O [Ambrisentan]	-4.72
Clc1ccc(COC(Cn2ccnc2)c2ccc(Cl)cc2Cl)c(Cl)c1 (stereo not given) [Miconazole nitrate]	-12.8
COCCc1ccc(OCC(O)CNC(C)C)cc1 (stereo not given) [Metoprolol tartrate]	3.61
NS(=O)(=O)c1cc2c(cc1Cl)NC(C1CC3C=CC1C3)NS2(=O)=O (stereo not given) [Cyclothiazide]	3.93
Nc1nc(NC2CC2)c2ncn([C@H]3C=C[C@@H](CO)C3)c2n1 [Abacavir hemisulfate]	-3.3
Clc1ccc2nsnc2c1NC1=NCCN1 [Tizanidine hydrochloride]	-20.8
C[C@H](Cc1cc2c(c(C(N)=O)c1)N(CCCO)CC2)NCCOc1ccccc1OCC(F)(F)F [Silodosin]	-7.59
Nc1ncn([C@H]2C[C@H](O)[C@@H](CO)O2)c(=O)n1 [Decitabine]	1.76
Nc1nc2[nH]cc(CCc3ccc(C(=O)N[C@@H](CCC(=O)O)C(=O)O)cc3)c2c(=O)[nH]1 [Pemetrexed]	1.39
CCCCCOC(=O)Nc1nc(=O)n([C@@H]2O[C@H](C)[C@@H](O)[C@H]2O)cc1F [Capecitabine]	2.91
CCOC(=O)C1=C(C)NC(C)=C(C(=O)OC)C1c1cccc(Cl)c1Cl (stereo not given) [Felodipine]	-11.6
Cc1ccc(NC(=O)c2ccc(CN3CCN(C)CC3)cc2)cc1Nc1nccc(-c2cccnc2)n1 [Imatinib mesylate]	-11.6
CNS(=O)(=O)Cc1ccc2[nH]cc(CCN(C)C)c2c1 [Sumatriptan succinate]	3.89
CC(C)c1ccc2oc3nc(N)c(C(=O)O)cc3c(=O)c2c1 [Amlexanox]	7.93
Cc1cn([C@H]2C=C[C@@H](CO)O2)c(=O)[nH]c1=O [Stavudine]	-0.445
CN(CCOc1ccc(CC2SC(=O)NC2=O)cc1)c1ccccn1 (stereo not given) [Rosiglitazone]	7.42
Nc1cccc2c1CN(C1CCC(=O)NC1=O)C2=O (stereo not given) [Lenalidomide]	4.34
